Hit rate of the full screen: of about 5,500 compounds, about 2,000 (36%) were called active. Another 18% or so got no clear call; they are omitted. The list shows a part of the results. Unmarked numbers belong to inactive results. Rule as the data show it: active = normalized growth mostly below about 0.91 (no sharp cut-off); inconclusive = no clear call, values can overlap the other calls; inactive = mostly above about 0.92.
Test: chemical genetic growth profiling, strain panel (AID 1159580);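 also: tested at 20 µM; growth read once vehicle control cultures reached saturation at 30 °C; 1 = growth at the plate median or of vehicle wells; lower values mean less growth of the strain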
Conditions: S. cerevisiae deletion strains, growth OD
[1] = locus YAR019C, strain CDC15, hits give low values
[2] = locus YBL105C, strain PKC1, hits give low values
[3] = locus YBR135W, strain CKS1, hits give low values
[4] = locus YBR136W, strain MEC1, hits give low values
[5] = locus YBR160W, strain CDC28, hits give low values
[6] = locus YDL017W, strain CDC7, hits give low values
[7] = locus YDL028C, strain MPS1, hits give low values
[8] = locus YDL101C, strain DUN1, hits give low values
[9] = locus YDL108W, strain KIN28, hits give low values
[10] = locus YDL132W, strain cdc53, hits give low values
[11] = locus YDL214C, strain PRR2, hits give low values
[12] = locus YDR052C, strain DBF4, hits give low values
[13] = locus YDR054C, strain cdc34, hits give low values
[14] = locus YDR226W, strain ADK1, hits give low values
[15] = locus YDR477W, strain SNF1, hits give low values
[16] = locus YER123W, strain YCK3, hits give low values
[17] = locus YER133W, strain GLC7, hits give low values
[18] = locus YFL009W, strain cdc4, hits give low values
[19] = locus YFL029C, strain CAK1, hits give low values
[20] = locus YFR003C, strain YPI1, hits give low values
[21] = locus YFR019W, strain FAB1, hits give low values
[22] = locus YFR028C, strain CDC14, hits give low values
[23] = locus YGR040W, strain KSS1, hits give low values
[24] = locus YGR052W, strain FMP48, hits give low values
[25] = locus YGR092W, strain DBF2, hits give low values
[26] = locus YHR030C, strain SLT2, hits give low values
[27] = locus YHR079C, strain IRE1, hits give low values
[28] = locus YHR082C, strain KSP1, hits give low values
[29] = locus YHR205W, strain SCH9, hits give low values
[30] = locus YIL147C, strain SLN1, hits give low values
[31] = locus YJL095W, strain BCK1, hits give low values
[32] = locus YJL128C, strain PBS2, hits give low values
[33] = locus YJL157C, strain FAR1, hits give low values
[34] = locus YJR016C, strain ILV3, hits give low values
[35] = locus YJR066W, strain TOR1 (second series), hits give low values
[36] = locus YJR066W, strain TOR1, hits give low values
[37] = locus YKL048C, strain ELM1, hits give low values
[38] = locus YKL067W, strain YNK1, hits give low values
[39] = locus YKL101W, strain HSL1, hits give low values
[40] = locus YKL193C, strain SDS22, hits give low values
[41] = locus YKL203C, strain TOR2, hits give low values
[42] = locus YLR113W, strain HOG1, hits give low values
[43] = locus YLR133W, strain CKI1, hits give low values
[44] = locus YLR403W, strain SFP1, hits give low values
[45] = locus YML070W, strain DAK1, hits give low values
[46] = locus YMR001C, strain CDC5, hits give low values
[47] = locus YMR205C, strain PFK2 (second series), hits give low values
[48] = locus YMR277W, strain FCP1, hits give low values
[49] = locus YNL006W, strain LST8, hits give low values
[50] = locus YNL020C, strain ARK1, hits give low values
[51] = locus YNL161W, strain CBK1, hits give low values
[52] = locus YNL183C, strain NPR1, hits give low values
[53] = locus YNL207W, strain RIO2, hits give low values
[54] = locus YNL222W, strain SSU72, hits give low values
[55] = locus YNL307C, strain MCK1 (second series), hits give low values
[56] = locus YOL078W, strain AVO1, hits give low values
[57] = locus YOL136C, strain PFK27, hits give low values
[58] = locus YOR061W, strain CKA2, hits give low values
[59] = locus YOR119C, strain RIO1, hits give low values
[60] = locus YOR231W, strain MKK1, hits give low values
[61] = locus YOR329C, strain SCD5, hits give low values
[62] = locus YPL031C, strain PHO85, hits give low values
[63] = locus YPL153C, strain RAD53, hits give low values
[64] = locus YPL204W, strain HRR25, hits give low values
[65] = locus YPL209C, strain IPL1, hits give low values
[66] = locus YPL256C, strain CLN2, hits give low values
[67] = locus YPR025C, strain CCL1, hits give low values
[68] = locus YPR106W, strain ISR1, hits give low values
[69] = locus YPR111W, strain DBF20, hits give low values
[70] = strain NNK1, hits give low values
[71] = strain TSCII, hits give low values

COc1cc(N=Cc2cc(Cl)cc(Cl)c2OS(=O)(=O)c2ccc(C)cc2)c(OC)cc1Cl
normalized growth [1]: 0.935 | normalized growth [2]: 0.948 | normalized growth [3]: 0.943 | normalized growth [4]: 0.944 | normalized growth [5]: 0.927 | normalized growth [6]: 0.957 | normalized growth [7]: 0.921 | normalized growth [8]: 0.951 | normalized growth [9]: 0.936 | normalized growth [10]: 0.942 | normalized growth [11]: 0.891 | normalized growth [12]: 0.958 | normalized growth [13]: 0.947 | normalized growth [14]: 0.946 | normalized growth [15]: 0.914 | normalized growth [16]: 0.896 | normalized growth [17]: 0.929 | normalized growth [18]: 0.926 | normalized growth [19]: 0.932 | normalized growth [20]: 0.952 | normalized growth [21]: 0.955 | normalized growth [22]: 0.919 | normalized growth [23]: 0.918 | normalized growth [24]: 0.917 | normalized growth [25]: 0.849 | normalized growth [26]: 0.651 (active) | normalized growth [27]: 0.794 | normalized growth [28]: 0.829 | normalized growth [29]: 0.846 | normalized growth [30]: 0.949 | normalized growth [31]: 0.903 | normalized growth [32]: 0.884 | normalized growth [33]: 0.928 | normalized growth [34]: 0.963 | normalized growth [35]: 0.943 | normalized growth [36]: 0.805 | normalized growth [37]: 0.939 | normalized growth [38]: 0.897 | normalized growth [39]: 0.902 | normalized growth [40]: 0.946 | normalized growth [41]: 0.991 | normalized growth [42]: 0.85 (active) | normalized growth [43]: 0.906 | normalized growth [44]: 0.911 | normalized growth [45]: 0.902 | normalized growth [46]: 0.934 | normalized growth [47]: 0.923 | normalized growth [48]: 0.922 | normalized growth [49]: 0.955 | normalized growth [50]: 0.903 | normalized growth [51]: 0.95 | normalized growth [52]: 0.941 | normalized growth [53]: 0.952 | normalized growth [54]: 0.92 | normalized growth [55]: 0.921 | normalized growth [56]: 0.94 | normalized growth [57]: 0.881 | normalized growth [58]: 0.945 | normalized growth [59]: 0.924 | normalized growth [60]: 0.845 | normalized growth [61]: 0.958 | normalized growth [62]: 0.926 | normalized growth [63]: 0.911 | normalized growth [64]: 0.906 | normalized growth [65]: 0.947 | normalized growth [66]: 0.86 (active) | normalized growth [67]: 0.948 | normalized growth [68]: 0.942 | normalized growth [69]: 0.901 | normalized growth [70]: 0.943 | normalized growth [71]: 0.935

COC(=O)c1ccc([N+](=O)[O-])cc1Cl
normalized growth (locus YAL013W, strain DEP1, hits give low values): 0.991 | normalized growth (locus YBR229C, strain ROT2, hits give low values): 0.998 | normalized growth (locus YCL061C, strain MRC1, hits give low values): 1 | normalized growth [8]: 0.989 | normalized growth (locus YDL134C, strain PPH21, hits give low values): 0.983 | normalized growth (locus YDR150W, strain NUM1, hits give low values): 0.923 | normalized growth (locus YEL061C, strain CIN8, hits give low values): 0.988 | normalized growth (locus YGR078C, strain PAC10, hits give low values): 0.993 | normalized growth [26]: 0.989 | normalized growth (locus YHR087W, strain rtc3, hits give low values): 1.01 | normalized growth (locus YJL187C, strain SWE1, hits give low values): 0.991 | normalized growth (locus YJR043C, strain POL32, hits give low values): 1.02 | normalized growth (locus YJR075W, strain HOC1, hits give low values): 0.996 | normalized growth (locus YLR039C, strain RIC1, hits give low values): 0.983 | normalized growth (locus YLR058C, strain SHM2 (second series), hits give low values): 0.983 | normalized growth (locus YLR085C, strain ARP6, hits give low values): 0.881 | normalized growth (locus YLR262C, strain YPT6, hits give low values): 1 | normalized growth (locus YML094W, strain GIM5, hits give low values): 0.964 | normalized growth (locus YMR219W, strain ESC1, hits give low values): 0.992 | normalized growth (locus YMR263W, strain SAP30, hits give low values): 0.992 | normalized growth (locus YMR307W, strain GAS1, hits give low values): 1.05 | normalized growth (locus YNL128W, strain TEP1, hits give low values): 0.985 | normalized growth (locus YNL153C, strain GIM3, hits give low values): 1.01 | normalized growth (locus YNL298W, strain CLA4 (second series), hits give low values): 0.97 | normalized growth (locus YNL322C, strain KRE1, hits give low values): 1 | normalized growth (locus YNR030W, strain Alg12, hits give low values): 1.01 | normalized growth (locus YOL006C, strain TOP1, hits give low values): 0.756 | normalized growth (locus YPL055C, strain LGE1, hits give low values): 0.95 | normalized growth (locus YPL241C, strain CIN2, hits give low values): 0.992 | normalized growth (locus YPR135W, strain CTF4, hits give low values): 1.03

COc1cc(N=Cc2cc(Cl)cc(Cl)c2OC(=O)c2cc(OC)c(OC)c(OC)c2)c(OC)cc1Cl
normalized growth [1]: 0.965 | normalized growth [2]: 0.977 | normalized growth [3]: 0.969 | normalized growth [4]: 0.974 | normalized growth [5]: 0.968 | normalized growth [6]: 0.981 | normalized growth [7]: 0.959 | normalized growth [8]: 0.962 | normalized growth [9]: 0.945 | normalized growth [10]: 0.966 | normalized growth [11]: 0.369 (active) | normalized growth [12]: 0.989 | normalized growth [13]: 0.98 | normalized growth [14]: 0.947 | normalized growth [15]: 0.31 (active) | normalized growth [16]: 0.212 (active) | normalized growth [17]: 0.398 (active) | normalized growth [18]: 0.956 | normalized growth [19]: 0.971 | normalized growth [20]: 0.975 | normalized growth [21]: 0.34 (active) | normalized growth [22]: 0.962 | normalized growth [23]: 0.381 (active) | normalized growth [24]: 0.235 (active) | normalized growth [25]: 0.183 (active) | normalized growth [26]: 0.145 (active) | normalized growth [27]: 0.161 (active) | normalized growth [28]: 0.176 (active) | normalized growth [29]: 0.202 (active) | normalized growth [30]: 0.977 | normalized growth [31]: 0.177 (active) | normalized growth [32]: 0.937 | normalized growth [33]: 0.32 (active) | normalized growth [34]: 0.987 | normalized growth [35]: 0.463 (active) | normalized growth [36]: 0.148 (active) | normalized growth [37]: 0.458 (active) | normalized growth [38]: 0.392 (active) | normalized growth [39]: 0.346 (active) | normalized growth [40]: 0.972 | normalized growth [41]: 0.345 (active) | normalized growth [42]: 0.243 (active) | normalized growth [43]: 0.354 (active) | normalized growth [44]: 0.244 (active) | normalized growth [45]: 0.317 (active) | normalized growth [46]: 0.963 | normalized growth [47]: 0.421 (active) | normalized growth [48]: 0.954 | normalized growth [49]: 0.982 | normalized growth [50]: 0.335 (active) | normalized growth [51]: 0.98 | normalized growth [52]: 0.235 (active) | normalized growth [53]: 0.977 | normalized growth [54]: 0.958 | normalized growth [55]: 0.238 (active) | normalized growth [56]: 0.969 | normalized growth [57]: 0.273 (active) | normalized growth [58]: 0.346 (active) | normalized growth [59]: 0.307 (active) | normalized growth [60]: 0.207 (active) | normalized growth [61]: 0.981 | normalized growth [62]: 0.292 (active) | normalized growth [63]: 0.279 (active) | normalized growth [64]: 0.312 (active) | normalized growth [65]: 0.977 | normalized growth [66]: 0.215 (active) | normalized growth [67]: 0.974 | normalized growth [68]: 0.962 | normalized growth [69]: 0.943 | normalized growth [70]: 0.98 | normalized growth [71]: 0.96
